Measurements taken from PubChem BioAssay (EPA / NIEHS).
Where “and” joins values, the source holds several entries; their conditions need not be identical. Equal entries are not always repeated. Results filed as inconclusive are left out. Some compounds were tested as several samples or in several runs, with calls that do not always agree. Calls of active or inactive are those of the source. Rule for the calls, unless noted: active = hit-call score of the fitted dose curve at least 0.9, where 1 is the maximum; inactive = score below 0.9.

Tests used:
[1] = BSK_BT_PBMCCytotoxicity: PBMC Cytotoxicity Assessment in the BioMAP Diversity Plus: BT Assay (AID 2284225); conditions: primary human B cells with PBMC;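 note: PBMC viability measured by Alamar Blue dye reduction fluorescence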
In short: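 75,000 cells/well; cpd 1 h → SEB + TSST-1 (20 ng/mL final each) → 90 h → Alamar Blue 6 h → fluor. 546/580 nm. DMSO = neg. control/baseline.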

[2] = read-out: Secreted IgG (sIgG), gene 3500; test: BSK_BT_sIgG: BioMAP Diversity Plus: BT Assay for Secreted IgG (sIgG) Biomarker Activity (AID 2284226); conditions: primary human B cells with PBMC
In short: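 Secreted IgG from a human primary B cell–PBMC co-culture was measured by ELISA 24 hours after dosing, with DMSO defining baseline activity.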

[3] = BSK_BT_Bcell_Proliferation: Viability Assessment in the BioMAP Diversity Plus: BT Assay for B cell Proliferation (AID 2284227); conditions: primary human B cells with PBMC
In short: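 Read-out is absorbance at 560 nm from sulforhodamine B staining of total protein, reflecting relative cell numbers in a human B cell and PBMC co-culture after 72 h of chemical exposure. Values were referenced to DMSO.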

[4] = read-out: Interleukin 6 (IL6), IL6 (gene 3569); test: BSK_BT_xIL6: BioMAP Diversity Plus: BT Assay for Interleukin 6 (IL6) Biomarker Activity (AID 2284228); conditions: primary human B cells with PBMC
In short: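 Secreted IL-6 in the primary human B cell plus PBMC system, measured by Luminex at 24 h post-chemical, DMSO as baseline. Alamar Blue viability: 75,000 cells/well, chemical 1 h before SEB/TSST-1 (20 ng/mL each), 90 h, then 6 h dye.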

[5] = read-out: Interleukin 17A (IL17A), IL17A (gene 3605); test: BSK_BT_xIL17A: BioMAP Diversity Plus: BT Assay for Interleukin 17A (IL17A) Biomarker Activity (AID 2284229); conditions: primary human B cells with PBMC
In short: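 Luminex xMAP quantification of secreted IL-17A after 24 h chemical exposure of a primary human B cell/PBMC co-culture. Signal increases fitted relative to DMSO negative control.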

[6] = read-out: Tumor necrosis factor (Homo sapiens) (UniProt P01375); test: BSK_BT_xTNFa: BioMAP Diversity Plus: BT Assay for Tumor necrosis factor alpha (TNF-alpha) Biomarker Activity (AID 2284230); conditions: primary human B cells with PBMC
In short: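 Human primary co-culture of B cells and peripheral blood mononuclear cells; TNF-alpha in supernatant, 24 h post-dose, Luminex multiplex; DMSO = baseline.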

[7] = read-out: Collagen I, COL1A1 (gene 1277); test: BSK_MyoF_CollagenI: BioMAP Diversity Plus: MyoF Assay for Collagen I Biomarker Activity (AID 2284238); conditions: primary human lung fibroblasts
In short: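 Collagen I levels measured by ELISA on human lung fibroblast cultures 24 h post-dosing, with curve fitting in the positive direction relative to DMSO; SRB staining of parallel wells marked cytotoxicity.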

[8] = read-out: Collagen III, COL3A1 (gene 1281); test: BSK_MyoF_CollagenIII: BioMAP Diversity Plus: MyoF Assay for Collagen III Biomarker Activity (AID 2284239); conditions: primary human lung fibroblasts
In short: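 Collagen III biomarker quantified by ELISA in human lung fibroblast cultures 24 h after dosing. Activity fitted in the positive direction against DMSO as baseline.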

[9] = read-out: Interleukin 17F (IL17F), IL17F (gene 112744); test: BSK_BT_xIL17F: BioMAP Diversity Plus: BT Assay for Interleukin 17F (IL17F) Biomarker Activity (AID 2284243); conditions: primary human B cells with PBMC
In short: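 Human B cells co-cultured with PBMC; secreted IL-17F quantified by LumineX xMAP 24 hours after chemical dosing. Activity fitted in the positive direction against DMSO negative control as baseline.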

[10] = read-out: Actin alpha 1 (ACTA1), ACTA1 (gene 58); test: BSK_MyoF_ACTA1: BioMAP Diversity Plus: MyoF Assay for Actin alpha 1 (ACTA1) Biomarker Activity (AID 2284244); conditions: primary human lung fibroblasts
In short: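 Measured by ELISA: alpha-smooth muscle actin in human primary lung fibroblasts 24 h after dosing, with DMSO as baseline and upward signal change as the fitted direction.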

[11] = read-out: Interleukin 2 (IL2), IL2 (gene 3558); test: BSK_BT_xIL2: BioMAP Diversity Plus: BT Assay for Interleukin 2 (IL2) Biomarker Activity (AID 2284245); conditions: primary human B cells with PBMC
In short: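 Secreted interleukin-2 from human B cell/PBMC co-cultures, measured 24 h post-dosing by Luminex multiplex immunoassay. Upward-direction curve fitting against DMSO baseline.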

[12] = TAMU_HCS_1.5hr_SingleDonor1434_Cytotoxicity: Cytotoxicity Assessment using High-content Screening (HCS) Fluorescent Imaging for the Texas A&M University (TAMU) 1.5-hr Human Induced Pluripotent Stem Cell (iPSC)-derived Cardiotoxicity Assay (AID 2284234; active = hit-call score of the fitted dose curve at least 0.9, where 1 is the maximum)
In short: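 Human iPSC-derived cardiomyocytes dosed at 0.2, 1, 10, 100 uM final (0.5% DMSO) for 90 min at 37 C. Hoechst 33342-stained nuclei counted by 10x high-content imaging; POD is EC10, a 10% drop in total cell count versus DMSO.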

[13] = TAMU_PeakParms_SingleDonor1434_QT: Texas A&M University (TAMU) 1.5-hr Human Induced Pluripotent Stem Cell (iPSC)-derived Cardiomyocytes Calcium (Ca+2) Flux Assay for Cardiotoxicity: QT (decay-rise ratio) (AID 2284235; active = hit-call score of the fitted dose curve at least 0.9, where 1 is the maximum)
In short: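 iPSC-derived cardiomyocytes (single donor 1434) dosed at 0.2, 1, 10, 100 uM final in 0.5% DMSO, 90 min at 37C. Ca2+ flux fluorescence decay/rise ratio; EC05 (5% increase versus DMSO) as POD, excluding beat-arrest and severe-notch data.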

[14] = CCTE_Mundy_HCI_Cortical_NOG_BPCount: CCTE's Neurite Outgrowth Assay in rat cortical cells for Branch Point Count, Mundy Lab (AID 2284237)
In short: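 Measured 50.33 h after dosing, this morphology endpoint uses rat primary cortical cultures labelled for betaIII-tubulin. Branch points are quantified by high-content imaging, with DMSO as negative control and baseline.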

[15] = CCTE_Mundy_HCI_hNP1_Casp3_7: CCTE's Caspase-Glo 3/7 Assay in human neuroprogenitor cells for Apoptosis, Mundy Lab (AID 2284240)
In short: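 Luminescent caspase-3/7 readout, 26.5 h post-dose, in human neural progenitor cells from WA09 embryonic stem cells. Cells grew 40–44 h at 37 °C, 5% CO2 before chemical addition. Activity analysed as signal increase over DMSO baseline.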

[16] = CCTE_Mundy_HCI_hNP1_CellTiter: CCTE's Cell Titer-Glo 2 Assay in human neuroprogenitor cells for Viability, Mundy Lab (AID 2284241; active = hit-call score of the fitted dose curve at least 0.9, where 1 is the maximum)
In short: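 Viability read as luminescent ATP content (CellTiter-Glo, 30 min room temperature) twenty-four hours after dosing, relative to DMSO. Cells: WA09-derived hNP1 neuroprogenitors on poly-L-ornithine/laminin, plated 40 to 44 hours before chemical.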

[17] = CCTE_Mundy_HCI_hNP1_Pro_ResponderAvgInten: CCTE's Proliferation Assay in human neuroprogenitor cells, Mundy Lab (AID 2284224; active = hit-call score of the fitted dose curve at least 0.9, where 1 is the maximum;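 note: human neural progenitor cells hNP1 derived from WA09 embryonic stem cells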)
In short: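 Proliferation read as average intensity of BrdU-positive cells, imaged at 26.25 h post-dosing: chemical exposure started after 40–44 h culture, BrdU during final 4 h, paraformaldehyde fixation. Positive-direction fit relative to DMSO.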

[18] = UKN2_HCS_IMR90_cell_viability: Viability Assessment in the University of Konstanz (UKN) Leist Lab Neural Crest Cell Migration Assay in human induced IMR90 Pluripotent Stem Cells (UKN2) (AID 2284233);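 note: viability of neural crest cells differentiated from IMR90 iPSC measured by calcein-AM fluorescence imaging; cells exposed to compound for 24 h after a 24 h migration phase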
In short: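 Neural crest cells derived from IMR90 iPSC migrate into a stopper-free zone for 24 h in EGF/FGF medium, then are exposed to compound for 24 h. Viability assessed by calcein-AM and Hoechst staining with high-content imaging, fitted bidirectionally versus DMSO.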

[19] = CCTE_Mundy_HCI_Cortical_NOG_NeuronCount: CCTE's Neurite Outgrowth Assay in rat cortical cells for Neuron Count, Mundy Lab (AID 2284236; active = hit-call score of the fitted dose curve at least 0.9, where 1 is the maximum;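 note: neurons counted by imaging betaIII-tubulin and Hoechst stained cortical cells; cells exposed to compound for about 48 hours before fixation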)
In short: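 Read-out: neuron number by high-content imaging of betaIII-tubulin (Alexa Fluor-488) and Hoechst-labelled rat primary cortical cells.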

[20] = CCTE_Mundy_HCI_Cortical_Synap_Neur_Matur_NeuronCount: CCTE's Synaptogenesis and Neurite Maturation Assay in rat cortical cells for Neuron Count, Mundy Lab (AID 2284242; active = hit-call score of the fitted dose curve at least 0.9, where 1 is the maximum;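 note: neuron number from Hoechst nuclei and MAP2 staining by high-content imaging; hits reduce neuron count versus DMSO baseline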)
In short: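 Imaging-based neuron count in rat cortical cultures after chemical exposure from DIV 7 to DIV 12, with AraC added at DIV 5. Activity is fitted relative to DMSO.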

Measured: AC50

Tumor necrosis factor (Homo sapiens), sequence (P01375 whole entry, looked up): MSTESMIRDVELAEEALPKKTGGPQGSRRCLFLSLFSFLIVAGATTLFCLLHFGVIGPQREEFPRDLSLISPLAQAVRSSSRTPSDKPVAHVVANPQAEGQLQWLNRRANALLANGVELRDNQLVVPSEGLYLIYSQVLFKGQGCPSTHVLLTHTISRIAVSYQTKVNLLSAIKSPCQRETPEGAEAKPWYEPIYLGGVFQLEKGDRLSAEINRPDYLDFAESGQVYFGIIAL

CC(O)C(F)(F)C(F)(F)F (configuration not stated)
inactive: [1] | [2] | [3] | [4] | [5] | [6] | [7] | [8] | [9] | [10] | [11]

CCCCC(CC)COP(=O)(Oc1ccccc1)Oc1ccccc1 (configuration not stated)
inactive: [13] | [14]
active: [1] 36.7 µM | [2] 16.1 µM | [3] 31.3 µM | [4] 20 µM | [5] 20 µM | [6] 20 µM | [12] 50 µM | [7] 9.47 µM | [8] 9.45 µM | [9] 20 µM | [10] 8.64 µM | [11] 20 µM

O=C(O)C=CC(F)(C(F)(F)F)C(F)(F)F
active: [9] 0.219 µM
inactive: [1] | [2] | [3] | [4] | [5] | [6] | [7] | [8] | [15] | [16] | [9] | [10] | [11]

FC(F)(F)C(F)(C(F)(F)F)C(F)(F)C(F)(F)CC1CO1 (configuration not stated)
inactive: [17] | [1] | [2] | [3] | [4] | [5] | [6] | [7] | [8] | [15] | [16] | [9] | [10] | [11]

O=C(O)C(F)(F)OC(F)(F)C(F)(F)OC(F)(F)F
inactive: [1] | [2] | [3] | [4] | [5] | [6] | [7] | [8] | [15] | [16] | [9] | [10] | [11]
active: [3] 12.6 µM

OCC(F)(F)OC(F)(F)C(F)(F)OC(F)(F)C(F)(F)OC(F)(F)F
inactive: [5] | [15]
active: [1] 30.7 µM and 43.3 µM | [2] 50.4 µM and 44.2 µM | [3] 22.6 µM and 52.7 µM | [4] 46.6 µM and 45.2 µM | [5] 49.2 µM | [6] 50.4 µM and 30 µM | [7] 39.9 µM and 22.1 µM | [8] 19.7 µM and 23.9 µM | [9] 30 µM and 22.2 µM | [10] 18.3 µM and 11.5 µM | [11] 53.9 µM and 23.4 µM

CC(C)Nc1ccc(Nc2ccccc2)cc1
active: [1] 2.89 µM | [2] 2.73 µM | [3] 2.3 µM | [4] 4.22 µM | [5] 3.17 µM | [6] 5 µM | [7] 26 µM | [8] 20 µM | [9] 4.55 µM | [10] 22.7 µM | [11] 5.05 µM

O=C(O)C(F)(F)OC(F)(F)C(F)(F)OC(F)(F)C(=O)O
inactive: [1] | [2] | [3] | [4] | [5] | [6] | [7] | [8] | [15] | [16] | [9] | [10] | [11]

CCOP(=S)(OCC)SCSCC
inactive: [17] | [18] | [19] | [14] | [15] | [16]
active: [20] 78.4 µM

CCCCOCCOP(=O)(OCCOCCCC)OCCOCCCC
active: [6] 0.015 µM
inactive: [1] | [2] | [3] | [4] | [5] | [7] | [8] | [9] | [10] | [11]
